Assay results: the supplement of paper PMC8728848
Shown is part of a subset that was picked to be rich in the strongest signals.

Legend:
Assay in all cases: glycan array binding signal (z-score within array); higher = stronger binding
Conditions in all cases: glycan notation: IUPAC condensed, linker removed
Fuc(a1-2)Gal = biological target: Fuc(a1-2)Gal
How it was run: (§1)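 The binding signal is a Z-score computed within each array. Data were drawn from 3228 arrays in the Consortium for Functional Glycomics database, restricted to those with a known protein sequence. Scores were averaged over arrays of the same protein sequence at different concentrations or buffers, and over linkers, and negative values can be taken as non-binding.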

Fuc(a1-2)Gal(b1-4)Glc6S = biological target: Fuc(a1-2)Gal(b1-4)Glc6S
How it was run: as §1

[1] = biological target: Fuc(a1-2)[Gal(a1-4)]Gal(b1-4)GlcNAc
How it was run: as §1

Gal(a1-3)GalNAc = biological target: Gal(a1-3)GalNAc
How it was run: as §1

Gal(b1-3)GalNAc = biological target: Gal(b1-3)GalNAc
How it was run: as §1

Gal(b1-4)Glc = biological target: Gal(b1-4)Glc
How it was run: as §1

[2] = biological target: Gal(b1-4)GlcNAc(a1-6)Gal(b1-4)GlcNAc
How it was run: as §1

[3] = biological target: Gal(b1-4)GlcNAc(b1-3)Gal(b1-4)Glc
How it was run: as §1

Gal3S(b1-3)GalNAc = biological target: Gal3S(b1-3)GalNAc
How it was run: as §1

Gal3S6S(b1-4)GlcNAc6S = biological target: Gal3S6S(b1-4)GlcNAc6S
How it was run: as §1

[4] = biological target: GlcNAc(b1-2)Man(a1-3)[GlcNAc(b1-2)Man(a1-6)]Man(b1-4)GlcNAc(b1-4)GlcNAc
How it was run: as §1

[5] = biological target: GlcNAc(b1-3)[GlcNAc(b1-6)]GalNAc
How it was run: as §1

[6] = biological target: GlcNAc(b1-4)GlcNAc(b1-4)GlcNAc(b1-4)GlcNAc(b1-4)GlcNAc(b1-4)GlcNAc
How it was run: as §1

Kdn(a2-3)Gal(b1-4)GlcNAc = biological target: Kdn(a2-3)Gal(b1-4)GlcNAc
How it was run: as §1

[7] = biological target: Man(a1-3)[Man(a1-6)]Man(a1-6)[Man(a1-3)]Man(b1-4)GlcNAc(b1-4)GlcNAc
How it was run: as §1

[8] = biological target: Man(a1-3)[Man(a1-6)]Man(b1-4)GlcNAc(b1-4)GlcNAc
How it was run: as §1

[9] = biological target: Neu5Ac(a2-3)Gal(b1-3)GalNAc6S
How it was run: as §1

[10] = biological target: Neu5Ac(a2-3)Gal(b1-3)[Fuc(a1-4)]GlcNAc
How it was run: as §1

[11] = biological target: Neu5Ac(a2-3)Gal(b1-3)[Fuc(a1-4)]GlcNAc(b1-3)Gal(b1-4)[Fuc(a1-3)]GlcNAc
How it was run: as §1

[12] = biological target: Neu5Ac(a2-3)Gal(b1-3)[Neu5Ac(a2-6)]GalNAc
How it was run: as §1

[13] = biological target: Neu5Ac(a2-3)Gal(b1-4)GlcNAc(b1-3)Gal(b1-3)GlcNAc
How it was run: as §1

[14] = biological target: Neu5Ac(a2-3)Gal(b1-4)[Fuc(a1-3)]GlcNAc(b1-6)[Gal(b1-3)]GalNAc
How it was run: as §1

[15] = biological target: Neu5Ac(a2-3)Gal(b1-4)[Fuc(a1-3)]GlcNAc6S
How it was run: as §1

[16] = biological target: Neu5Ac(a2-3)[Neu5Ac(a2-6)]GalNAc
How it was run: as §1

[17] = biological target: Neu5Ac(a2-6)GalNAc(b1-4)GlcNAc
How it was run: as §1

[18] = biological target: Neu5Gc(a2-3)Gal(b1-3)[Fuc(a1-4)]GlcNAc
How it was run: as §1

B1: P-Selectin (Homo sapiens), P16109 (protein)
chain: MANCQIAILYQRFQRVVFGISQLLCFSALISELTNQKEVAAWTYHYSTKAYSWNISRKYCQNRYTDLVAIQNKNEIDYLNKVLPYYSSYYWIGIRKNNKTWTWVGTKKALTNEAENWADNEPNNKRNNEDCVEIYIKSPSAPGKWNDEHCLKKKHALCYTASCQDMSCSKQGECLETIGNYTCSCYPGFYGPECEYVRECGELELPQHVLMNCSHPLGNFSFNSQCSFHCTDGYQVNGPSKLECLASGIWTNKPPQCLAAQCPPLKIPERGNMTCLHSAKAFQHQSSCSFSCEEGFALVGPEVVQCTASGVWTAPAPVCKAVQCQHLEAPSEGTMDCVHPLTAFAYGSSCKFECQPGYRVRGLDMLRCIDSGHWSAPLPTCEAISCEPLESPVHGSMDCSPSLRAFQYDTNCSFRCAEGFMLRGADIVRCDNLGQWTAPAPVCQALQCQDLPVPNEARVNCSHPFGAFRYQSVCSFTCNEGLLLVGASVLQCLATGNWNSVPPECQAIPCTPLLSPQNGTMTCVQPLGSSSYKSTCQFICDEGYSLSGPERLDCTRSGRWTDSPPMCEAIKCPELFAPEQGSLDCSDTRGEFNVGSTCHFSCDNGFKLEGPNNVECTTSGRWSATPPTCKGIASLPTPGLQCPALTTPGQGTMYCRHHPGTFGFNTTCYFGCNAGFTLIGDSTLSCRPSGQWTAVTPACRAVKCSELHVNKPIAMNCSNLWGNFSYGSICSFHCLEGQLLNGSAQTACQENGHWSTTVPTCQAGPLTIQEASTSITAYKSEGESAEFSFPLNLGEESLQGELRWKAEKAPSSQSWITFSLKNQKVSVQKSTSNPKFQLSETLPLTLQIPQVSLQFAGSGNLTLTLDRGILYQEVNLVVMKVTQPDSNTLTCEVMGPTSPKMRLILKQENQEARVSRQEKVIQVQAPEAGVWQCLLSEGEEVKMDSKIQVLSKGLNSGGGSGGGTGGGDLAPQMLRELQETNAALQDVRELLRQQVKEITFLKNTVMECDACGLDRNLPPLAPLGPHPETLVKVKDAEDQLGARVGYIELDLNSGKILESFRPEERFPMMSTFKVLLCGAVLSRIDAGQEQLGRRIHYSQNDLVEYSPVTEKHLTDGMTVRELCSAAITMSDNTAANLLLTTIGGPKELTAFLHNMGDHVTRLDRWEPELNEAIPNDERDTTMPVAMATTLRKLLTGELLTLASRQQLIDWMEADKVAGPLLRSALPAGWFIADKSGAGERGSRGIIAALGPDGKPSRIVVIYTTGSQATMDERNRQIAEIGASLIKHWGPDYKDHDGDYKDHDIDYKDDDDKGPHHHHHH
- glycan array binding signal (z-score) (Fuc(a1-2)Gal): -0.092
- glycan array binding signal (z-score) (Fuc(a1-2)Gal(b1-4)Glc6S): -0.268
- glycan array binding signal (z-score) [1]: -0.151
- glycan array binding signal (z-score) (Gal(a1-3)GalNAc): -0.071
- glycan array binding signal (z-score) (Gal(b1-3)GalNAc): -0.218
- glycan array binding signal (z-score) (Gal(b1-4)Glc): -0.174
- glycan array binding signal (z-score) [2]: -0.301
- glycan array binding signal (z-score) [3]: -0.219
- glycan array binding signal (z-score) (Gal3S(b1-3)GalNAc): -0.113
- glycan array binding signal (z-score) (Gal3S6S(b1-4)GlcNAc6S): 4.08
- glycan array binding signal (z-score) [4]: -0.237
- glycan array binding signal (z-score) [5]: -0.329
- glycan array binding signal (z-score) [6]: -0.163
- glycan array binding signal (z-score) (Kdn(a2-3)Gal(b1-4)GlcNAc): -0.191
- glycan array binding signal (z-score) [7]: -0.052
- glycan array binding signal (z-score) [8]: 0.332
- glycan array binding signal (z-score) [9]: 0.282
- glycan array binding signal (z-score) [10]: 6.36
- glycan array binding signal (z-score) [11]: 3.52
- glycan array binding signal (z-score) [12]: 0.025
- glycan array binding signal (z-score) [13]: -0.141
- glycan array binding signal (z-score) [14]: 0.071
- glycan array binding signal (z-score) [15]: 9.93
- glycan array binding signal (z-score) [16]: -0.109
- glycan array binding signal (z-score) [17]: -0.322
- glycan array binding signal (z-score) [18]: 4.38
